Data taken from PubChem BioAssay (NCI).
The panel holds about 83,000 compounds, 20% with a hit somewhere; the sample as a whole holds those more often.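 Cells were grown in 96-well plates and exposed to the test compound at a single concentration for 48 hours; results are reported as percent growth, with values below 10 considered active.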 Calls of active or inactive are those of the source.

tested on: HOP-62 NSCLC; assay: NCI-60 one-dose screen, 48 h (100 = growth as untreated, 0 = no growth, -100 = all killed); conditions: 10 µM unless noted
Procedure: Growth inhibition of the HOP-62 human Non-Small Cell Lung tumor cell line is measured as a screen for anti-cancer activity. Cells are grown in 96 well plates and exposed to the test compound for 48 hours. Compounds are tested at a single concentration, which is 10^-5 M for most compounds. The reported endpoint is percent growth (GI% or GIPRCNT), where numbers from 0 - 100% represent growth inhibition, and numbers from -100% - 0 represent cell death. For example, a value of 40 represents 60% growth inhibition. A value of 0 means no net growth occurred over the course of the experiment. A value of -40 indicates 40% of cells at the beginning of the experiment died by the end of the experiment. A value of -100 means all cells are dead at the end of the experiment.
NCI-60 Human Tumor Cell Lines Screen was performed using the standard one-dose NCI protocol, which is described in more detail at https://dtp.cancer.gov/discovery_development/nci-60/default.htm.
Compounds with GIPRCNT values below 10 were considered active. Activity score was based on GIPRCNT using the following formula: […]
Score is 0 for GIPRCNT values of 100 or above, 50 for GIPRCNT values of 0, and 100 for GIPRCNT values of -100.

Compound	growth
CCCC(=O)Nc1ccccc1C(=O)O	96.9% (inactive)
COc1cc(-c2nn(-c3ccc(NC(=O)c4ccc(Cl)c(Cl)c4)cc3)cc2-c2ccncc2)ccc1Cl	52.7% (inactive)
CCCCN(CCC)CCCCCCCCCCN1CCCc2ccccc21	92.5% (inactive)
CN1C(=O)C(=Cc2coc3ccc(Br)cc3c2=O)C(=O)N(C)C1=O	94.5% (inactive)
CCOC(=O)C(C)C(C)(O)c1ccccc1 (stereo not given)	109% (inactive)
O=C(Nc1cccc(Cn2c(=O)[nH]c3ccc(Oc4ncccn4)cc3c2=O)c1)c1cccc(F)c1	79% (inactive)
C=CCNC(=S)NNc1ccc([N+](=O)[O-])cn1	105% (inactive)
COc1cc(-c2nn(-c3ccc(NC(=O)Nc4ccc(Cl)c(Cl)c4)cc3)cc2-c2ccncc2)ccc1Cl	47.5% (inactive)
CCN(CCO)CCNc1ccc(C)c2sc3cc(OC)ccc3c(=O)c12	62% (inactive)
COc1ccc(-c2nnc(SCC(=O)Nc3ccc(C(=O)/C=C/c4cc(OC)c(OC)c(OC)c4)cc3)n2-c2ccccc2)cc1OC	-31.4% [100 µM] (active)
CCCCCCNC(=O)Oc1ccc(/C(=C(/C)Cc2ccc(OC)cc2)c2ccc(OCCN3CCCCC3)cc2)cc1	91.2% (inactive)
CCCCCCCCCCC1OC(C)CC(C)O1 (stereo not given)	99.8% (inactive)
COc1ccc2cnc(N)c(C#Cc3cc(C(=O)Nc4ccc(CN5CCN(C)CC5)c(C(F)(F)F)c4)cnc3C)c2c1	18.9% (inactive)
COc1ccc(/C=N/c2cc(C(C)(C)C)nn2-c2ccccc2)cc1	111% (inactive)
CCn1cnc(C[C@H](NC(=O)[C@@H](NC(=O)Nc2cc(C(F)(F)F)cc(C(F)(F)F)c2)C(C)(C)C)C(=O)OC)c1	-95.5% [100 µM] (active)
CC(C)C(=O)c1ccc(Cl)s1	98.1% (inactive)
COc1ccc(Oc2[nH]n(C3=Nc4ccccc4Sc4ccccc43)c(=O)c2C#N)cc1	92.1% (inactive)
CCn1cnc(C[C@H](NC(=O)[C@@H](NC(=O)Nc2cc(C(F)(F)F)cc(C(F)(F)F)c2)C(C)C)C(=O)OC)c1	-97.9% [100 µM] (active)
Cc1ccccc1-n1c(C)nc2cc(NC(=O)c3ccc(Cl)cc3)ccc2c1=O	97.4% (inactive)
Cc1ncc(C(=O)Nc2ccc(CN3CCN(C)CC3)c(C(F)(F)F)c2)cc1C#Cc1c(N)ncc2ccc(F)cc12	15.9% (inactive)

Compound	growth
CC(=O)C(CO)C(=O)Nc1ccccc1 (stereo not given)	93.3% (inactive)
O=C(N/N=C/c1coc2ccccc2c1=O)c1cc2oc(-c3ccccc3)cc2[nH]1	95.9% (inactive)
Nc1nc2cc(O)ccc2n2cc3c(F)cccc3c12	24.9% (inactive)
CCCCCCCCCCC(C[N+](C)(C)C/C=C/c1ccccc1)C(O)c1ccccc1 (stereo not given)	-30.3% (active)
CC([C@H]1CC=C2C3CCC4=C[C@@H](N(C)C)CC[C@]4(C)C3CC[C@@]21C)N(C)C (stereo not given in full)	-19.4% (active)
CC(=O)N1CCN(CCNC(=O)n2cc(-c3ccncc3)c(-c3ccc(O)c(Cl)c3)n2)CC1	106% (inactive)
N=C(c1ccccc1)N(Cc1ccccc1)Cc1ccccc1	97.1% (inactive)
Cc1cc2cn3c4ccc(O)cc4nc(N)c3c2cc1C	13.6% (inactive)
Br/C(=N\Nc1nn[nH]n1)c1ccccc1	98% (inactive)
O=C(CCl)c1ccc2c(c1)CCCC2	107% (inactive)
COc1ccc(-c2nc(N)n(C(=S)Nc3ccccc3)n2)cc1	87.3% (inactive)
CCCCCCCCCCN1CC2CCCCC2C1 (stereo not given)	69.4% (inactive)
CC(C)CSc1nc(-c2ccc(F)cc2)c(C#N)c(N2CCCCC2)n1	110% (inactive)
CC(=O)Nc1ccc(S(=O)(=O)Cl)cc1	102% (inactive)
COc1cc(-c2nn(-c3ccc(NC(=O)Nc4ccc(Cl)c(C(F)(F)F)c4)cc3)cc2-c2ccncc2)ccc1Cl	8.98% (active)
NCCCOc1cc2ccccc2cc1C(=O)Nc1ccc(Cl)cc1OC(=O)c1cc2ccccc2cc1OCCCN	-92.3% (active)
CNc1ccc(Nc2ccc(S(=O)(=O)O)cc2)c2c1C(=O)c1ccccc1C2=O	125% (inactive)
CC(Br)c1nc2ccccc2cc1C(N)=O (stereo not given)	101% (inactive)
Cc1ccc(C(=O)NN)cc1	104% (inactive)
OCCN1CCN(CC/C=C2/c3ccccc3Sc3ccc(C(F)(F)F)cc32)CC1	75.9% (inactive)
